PubChem BioAssay AID1159580 (chemical genetic matrix, 2015)
Where “and” joins values, the source holds several entries; their conditions need not be identical. Equal entries are not always repeated. Screen size: about 5,500 compounds; about 2,000 (36%) were called active. Inconclusive results (about 18%) are left out. No stated cut-off is given here; in the data, active means normalized growth mostly below about 0.91 (no sharp cut-off); inconclusive means no clear call, values can overlap the other calls; inactive means mostly above about 0.92. This is one part of the list.

Experiment: chemical genetic growth profiling, strain panel (AID 1159580);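 further: tested at 20 µM; growth read once vehicle control cultures reached saturation at 30 °C; 1 = growth at the plate median or of vehicle wells; lower values mean less growth of the strain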
Settings: S. cerevisiae deletion strains, growth OD
[1] = locus YHR030C, strain SLT2, active compounds read low
[2] = locus YHR079C, strain IRE1, active compounds read low
[3] = locus YJL095W, strain BCK1, active compounds read low
[4] = locus YJR066W, strain TOR1, active compounds read low
[5] = locus YLR113W, strain HOG1, active compounds read low
[6] = locus YNL183C, strain NPR1, active compounds read low
[7] = locus YOR231W, strain MKK1, active compounds read low
[8] = locus YPL256C, strain CLN2, active compounds read low

Measured: normalized growth

CCN(CC)C(=O)c1ccc(O)c(OC)c1
inactive: locus YAL013W, strain DEP1, active compounds read low 1.01 | locus YAL040C, strain CLN3, active compounds read low 1.05 | locus YCL061C, strain MRC1 (second series), active compounds read low 1 | locus YDR363W, strain ESC2, active compounds read low 1.01 | locus YER002W, strain NOP16, active compounds read low 1.03 | [1] 0.964 | [2] 0.997 | [3] 1 | [4] 0.957 | [5] 0.99 | locus YNL175C, strain NOP13, active compounds read low 1.01 | [6] 0.938 | locus YNL197C, strain WHI3, active compounds read low 0.999 | locus YNL224C, strain SQS1, active compounds read low 1.01 | locus YNL322C, strain KRE1, active compounds read low 1.03 | locus YOR083W, strain WHI5 (second series), active compounds read low 1.01 | [7] 0.985 | [8] 0.975

CCOc1ccc(C(=O)c2cc(O)c(OC)c(OC)c2O)cc1
active: locus YDR137W, strain rgp1, active compounds read low 0.79 | locus YDR392W, strain spt3, active compounds read low 0.455 | locus YER155C, strain BEM2 (second series), active compounds read low 0.734 | [5] 0.844 | locus YLR262C, strain YPT6 (second series), active compounds read low 0.341 | locus YLR320W, strain mms22, active compounds read low 0.852 | locus YNL071W, strain lat1, active compounds read low 0.626 | locus YNL307C, strain MCK1, active compounds read low 0.858 | locus YPL051W, strain arl3, active compounds read low 0.891
inactive: locus YAL021C, strain ccr4, active compounds read low 1 | locus YAL026C, strain drs2, active compounds read low 0.941 | locus YAL030W, strain snc1, active compounds read low 0.993 | locus YBL061C, strain skt5, active compounds read low 0.998 | locus YBR009C, strain hhf1, active compounds read low 0.938 | locus YBR021W, strain FUR4, active compounds read low 1.06 | locus YBR023C, strain chs3, active compounds read low 0.997 | locus YBR171W, strain sec66, active compounds read low 0.981 | locus YBR229C, strain ROT2, active compounds read low 1.01 | locus YBR231C, strain swc5, active compounds read low 0.987 | locus YBR279W, strain paf1, active compounds read low 1 | locus YCL011C, strain gbp2, active compounds read low 0.998 | locus YCL016C, strain dcc1, active compounds read low 1 | locus YCL029C, strain bik1, active compounds read low 1.01 | locus YCL061C, strain MRC1, active compounds read low 1 | locus YCL069W, strain vba3, active compounds read low 0.997 | locus YCR088W, strain abp1, active compounds read low 0.997 | locus YDL005C, strain med2, active compounds read low 1.01 | locus YDL035C, strain GPR1, active compounds read low 1.02 | locus YDL040C, strain nat1, active compounds read low 1.01 | locus YDL074C, strain BRE1, active compounds read low 1.11 | locus YDL101C, strain DUN1, active compounds read low 1.01 | locus YDL134C, strain PPH21, active compounds read low 1.01 | locus YDL185W, strain tfp1, active compounds read low 1.01 | locus YDL192W, strain arf1, active compounds read low 0.957 | locus YDR001C, strain nth1, active compounds read low 0.999 | locus YDR069C, strain doa4, active compounds read low 0.969 | locus YDR101C, strain arx1, active compounds read low 1 | locus YDR150W, strain NUM1, active compounds read low 1.01 | locus YDR159W, strain sac3, active compounds read low 0.97 | locus YDR162C, strain NBP2, active compounds read low 0.983 | locus YDR195W, strain ref2 1.05 | locus YDR297W, strain sur2, active compounds read low 0.995 | locus YDR318W, strain mcm21, active compounds read low 0.99 | locus YDR334W, strain swr1, active compounds read low 0.987 | locus YDR335W, strain msn5, active compounds read low 0.999 | locus YDR388W, active compounds read low 1.02 | locus YDR502C, strain sam2, active compounds read low 1.02 | locus YEL003W, strain gim4, active compounds read low 0.986 | locus YEL037C, strain rad23, active compounds read low 0.99 | locus YEL061C, strain CIN8 (second series), active compounds read low 0.992 | locus YER015W, strain faa2, active compounds read low 0.999 | locus YER016W, strain bim1, active compounds read low 0.995 | locus YER110C, active compounds read low 1.03 | locus YER111C, strain swi4, active compounds read low 0.989 | locus YER155C, strain BEM2, active compounds read low 0.995 | locus YER167W, strain BCK2, active compounds read low 1 | locus YFR010W, strain ubp6, active compounds read low 0.98 | locus YGL078C, strain dbp3, active compounds read low 1.03 | locus YGL086W, strain mad1, active compounds read low 0.964 | locus YGL167C, strain pmr1, active compounds read low 1 | locus YGL173C, strain kem1, active compounds read low 0.988 | locus YGL227W, strain vid30, active compounds read low 1.01 | locus YGL240W, strain doc1, active compounds read low 0.985 | locus YGL248W, strain PDE1, active compounds read low 1.04 | locus YGL253W, strain hxk2, active compounds read low 1.01 | locus YGR135W, strain pre9, active compounds read low 1.01 | locus YGR252W, strain gcn5, active compounds read low 1.03 | locus YHR013C, strain ard1, active compounds read low 0.985 | locus YHR027C, strain rpn1, active compounds read low 0.991 | [1] 1 and 0.941 | locus YHR079C, strain IRE1 (second series), active compounds read low 1.03 | [2] 0.938 | locus YHR094C, strain hxt1, active compounds read low 1.01 | locus YHR129C, strain ARP1, active compounds read low 1.03 | locus YHR142W, strain chs7, active compounds read low 0.931 | locus YHR200W, strain rpn10, active compounds read low 1.02 | locus YIL066C, strain RNR3, active compounds read low 1.03 | locus YIL073C, strain SPO22, active compounds read low 1.01 | locus YIL125W, strain kgd1, active compounds read low 0.995 | locus YIR030C, strain dcg1, active compounds read low 1.01 | locus YJL092W, strain hpr5, active compounds read low 1 | locus YJL095W, strain BCK1 (second series), active compounds read low 0.938 | [3] 1.05 and 0.949 | locus YJL115W, strain asf1, active compounds read low 1 | locus YJL129C, strain trk1, active compounds read low 0.955 | locus YJL134W, strain LCB3, active compounds read low 0.994 | locus YJL154C, strain vps35, active compounds read low 1 | locus YJL164C, strain tpk1, active compounds read low 0.969 | locus YJL166W, strain qcr8, active compounds read low 0.974 | locus YJL168C, strain set2, active compounds read low 1.01 | locus YJL187C, strain SWE1 (second series), active compounds read low 1.03 | locus YJL187C, strain SWE1, active compounds read low 0.991 | locus YJR043C, strain POL32, active compounds read low 1.06 | [4] 0.882 | locus YJR075W, strain HOC1, active compounds read low 1 | locus YKL009W, strain mrt4, active compounds read low 1.02 | locus YKL068W, active compounds read low 0.988 | locus YKL085W, strain MDH1 (second series), active compounds read low 0.985 | locus YKL085W, strain MDH1, active compounds read low 0.985 | locus YKL160W, strain elf1, active compounds read low 0.966 | locus YKL190W, strain CNB1, active compounds read low 1.01 | locus YKR001C, strain vps1, active compounds read low 0.959 | locus YKR026C, strain gcn3, active compounds read low 0.997 | locus YKR091W, strain srl3, active compounds read low 0.999 | locus YLL001W, strain dnm1, active compounds read low 0.989 | locus YLL026W, active compounds read low 1.01 | locus YLL041C, strain sdh2, active compounds read low 1 | locus YLR027C, strain aat2, active compounds read low 0.99 | locus YLR039C, strain RIC1, active compounds read low 0.871 | locus YLR058C, strain SHM2, active compounds read low 1.03 | locus YLR102C, strain apc9, active compounds read low 1.01 | locus YLR221C, strain rsa3, active compounds read low 0.984 | locus YLR258W, strain gsy2, active compounds read low 0.989 | locus YLR262C, strain YPT6, active compounds read low 0.625 | locus YLR268W, strain sec22, active compounds read low 0.974 | locus YLR330W, strain CHS5, active compounds read low 1 | locus YLR342W, strain FKS1 (second series), active compounds read low 0.952 | locus YLR342W, strain FKS1, active compounds read low 0.995 | locus YLR357W, strain rsc2, active compounds read low 1.02 | locus YLR370C, strain arc18, active compounds read low 0.994 | locus YLR371W, strain rom2, active compounds read low 0.963 | locus YLR384C, strain iki3, active compounds read low 0.999 | locus YLR418C, strain cdc73, active compounds read low 1.04 | locus YML016C, strain PPZ1, active compounds read low 1.01 | locus YML032C, strain rad52, active compounds read low 1.03 | locus YML120C, strain ndi1, active compounds read low 0.986 | locus YML124C, strain tub3, active compounds read low 1.01 | locus YMR058W, strain fet3, active compounds read low 0.981 | locus YMR078C, strain ctf18, active compounds read low 1.03 | locus YMR125W, strain sto1, active compounds read low 1.01 | locus YMR129W, active compounds read low 1 | locus YMR205C, strain PFK2, active compounds read low 0.932 | locus YMR223W, strain ubp8, active compounds read low 0.981 | locus YMR231W, strain pep5, active compounds read low 0.999 | locus YMR263W, strain SAP30, active compounds read low 0.997 | locus YMR307W, strain GAS1, active compounds read low 0.929 | locus YNL067W, strain RPL9B, active compounds read low 1 | [6] 0.906 | locus YNL209W, strain ssb2, active compounds read low 0.992 | locus YNL233W, strain BNI4, active compounds read low 1 | locus YNL248C, strain rpa49, active compounds read low 1 | locus YNL250W, strain rad50, active compounds read low 1.06 | locus YNL271C, strain bni1, active compounds read low 1.01 | locus YNL298W, strain CLA4, active compounds read low 1.04 | locus YNL322C, strain KRE1 (second series), active compounds read low 0.989 | locus YNR049C, strain mso1, active compounds read low 1 | locus YNR052C, strain pop2, active compounds read low 1.02 | locus YOL006C, strain TOP1, active compounds read low 1.18 | locus YOL012C, strain htz1 1.11 | locus YOL147C, strain pex11, active compounds read low 1.01 | locus YOR001W, strain rrp6, active compounds read low 0.992 | locus YOR061W, strain CKA2, active compounds read low 1.01 | locus YOR069W, strain VPS5, active compounds read low 1 | locus YOR070C, strain gyp1, active compounds read low 0.981 | locus YOR080W, strain dia2, active compounds read low 1.01 | locus YOR083W, strain WHI5, active compounds read low 0.977 | locus YOR106W, strain vam3, active compounds read low 0.9 | locus YOR136W, strain idh2, active compounds read low 1.01 | locus YOR144C, strain elg1, active compounds read low 1.01 | locus YOR184W, strain ser1, active compounds read low 1.01 | [7] 0.948 | locus YOR265W, strain rbl2, active compounds read low 0.988 | locus YOR270C, strain vph1, active compounds read low 0.903 | locus YOR290C, strain snf2, active compounds read low 0.979 | locus YOR316C, strain cot1, active compounds read low 1.03 | locus YPL078C, strain atp4, active compounds read low 0.994 | locus YPL106C, strain sse1, active compounds read low 1.04 | locus YPL240C, strain hsp82, active compounds read low 0.991 | locus YPL241C, strain CIN2, active compounds read low 1.01 | [8] 0.934 | locus YPR119W, strain clb2, active compounds read low 1.02 | locus YPR141C, strain kar3, active compounds read low 1 | locus YPR163C, strain tif3, active compounds read low 0.953 | locus YPR167C, strain met16, active compounds read low 1.02 | strain wtn01, active compounds read low 0.992
